Assay outcomes from PubChem BioAssay.
Vaccinia mCherry: inhibitors of vaccinia virus infection (mCherry reporter signal) | Vaccinia virus mCherry reporter infection, fluorescence | Potency, µM (titrated, usually from 36.5 µM), usual class: inhibitors | hit rate 0.63% among 310,000 | AID 720579; calls by dose curve; tested in A549 cells; note: nearly all actives have a fitted effect of over 35% in size
HCV inh: blocks hepatitis C virus; Potency, µM (doses to about 41.8 µM), hits mostly inhibitors; Huh7.5.1 HCVcc-Cre infection, luciferase reporter, 44 h; hit rate 3.4% among 340,000
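After 44 h co-culture of compound, cells and HCVcc-Cre (~0.5 moi), substrate is added for 15 min at room temperature and luciferase measured over 15 sec. Cells were seeded at 1,000/well and pre-cultured 4 h.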
Pf growth 96h: inhibits malaria parasite growth, 96 h | hit rate 6.9% among 320,000 | Potency, µM (titrated, usually from 28.7 µM), most hits filed as inhibitors | AID 504834 | P. falciparum luciferase reporter growth, 96 h
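Delayed-death screen, second-generation endpoint: infected erythrocytes, 2% hematocrit, 0.05% parasitemia final; 96 hours at 37 C, 5% CO2; luciferase detection reagent; luminescence decrease equals reduced growth.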
NS1 function inh: influenza NS1 inhibition; Potency, µM (titrated, usually from 46.1 µM); hit rate 0.4% among 270,000; AID 2326; calls by dose curve; note: actives are rising curves; nearly all actives have a fitted effect of over 50% in size
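In this qHTS, NS1 from influenza A is expressed in budding yeast, where it slows growth. Cells are switched from glucose to 2% galactose medium (pH 6.0, -URA), treated with compound, and growth recovery is read at OD600.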
Pf growth 48h: inhibits P. falciparum growth in the first generation, 48 h | hit rate 5.9% among 310,000 | P. falciparum luciferase growth in erythrocytes, 48 h | Potency, µM (series often up to 28.7 µM), usual class: inhibitors
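Cell-based growth assay: transgenic P. falciparum expressing firefly luciferase, cultured in red cells within RPMI 1640 containing 0.5% w/v Albumax, 24 mM bicarbonate and gentamycin. A drop in luciferase activity indicates inhibition.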
VACV Venus inh: inhibitors of vaccinia virus (Venus reporter) | Vaccinia virus Venus reporter expression, fluorescence | Potency, µM (top dose mostly 36.5 µM), most hits filed as inhibitors | hit rate 0.46% among 330,000; calls by dose curve; tested in A549 cells; note: nearly all actives have a fitted effect of over 30% in size
Hits are given with their value; i = inactive; ? = inconclusive; nt = not tested or not shown; [ ] = dose if it differs, or a comment. Shown are actives, neighbours in structure and some others; about 11% of the full set was active somewhere. Unless noted, calls come from the whole dose curve; as a rule, active = well fitted inhibition curve with a large enough effect; inconclusive = small, poorly fitted or top-dose-only effect, or another doubt; inactive = no such curve, though single readings can be large or run the other way.

SMILES	Vaccinia mCherry	HCV inh	Pf growth 96h	NS1 function inh	Pf growth 48h	VACV Venus inh
CCC(C)C1NC(=S)N(C2CCCCC2)C1=O (configuration not stated)	i	i	?	i	?	i
Nc1ccccc1Oc1ncc(C(F)(F)F)cc1Cl	i	i	i	i	5.2µM	i
c1ccc(C2=NNC(c3ccco3)=Nc3ccccc32)cc1	nt	i	i	i	?	nt
CCN(CC(=O)Nc1ccc(S(=O)(=O)N2CCCC2)cc1)CC(=O)Nc1ccccc1C(F)(F)F	nt	11.2µM	nt	nt	nt	nt
CN(C)CCNC(=O)c1cccc(S(=O)(=O)Nc2ccc(F)cc2)c1	i	i	i	i	i	i
CC1(c2ccccc2Cl)NC(=O)N(CC(=O)Nc2ccccc2OC(F)F)C1=O (configuration not stated)	i	i	i	i	i	i
CCOC(=O)c1c(NC(=O)COc2ccccc2Br)sc2c1CCCCC2	i	nt	nt	nt	nt	i
CCC(=O)Nc1cccc(-c2nc3ccccc3c(=O)o2)c1	i	i	i	i	i	i
CCc1ccc(C(=O)CSc2n[nH]c(-c3ccncc3)n2)cc1	i	i	5.2µM	i	nt	i
O=C(Nc1nc(-c2cccnc2)cs1)c1ccc([N+](=O)[O-])cc1	i	?	12µM	i	4.7µM	i
COc1ccc(Cn2c(CNC(=O)Cc3cccc([N+](=O)[O-])c3)nc3cccnc32)cc1	i	nt	nt	nt	nt	i
CC(C)c1ccc(S(=O)(=O)c2cn(Cc3ccc(F)cc3)c3cc4c(cc3c2=O)OCO4)cc1	nt	i	i	i	?	nt
O=S(=O)(NCCCN1CCOCC1)c1ccc2ccccc2c1	i	i	i	i	?	i
Cc1ccc(S(=O)(=O)N2CCN(C3CCN(Cc4ccccc4)CC3)CC2)cc1	i	i	i[5.75 µM]	i	i	i
O=C(N/N=C/c1ccccc1[N+](=O)[O-])c1ccc(CN2CCOCC2)cc1	i	i	9.28µM	i	i	i
CCc1c(C)nc2cc(-c3ccc(OC)c(OC)c3)nn2c1NCC1CC1	?	11µM	?	i	nt	?
S=C(Nc1cc(Cl)cc(Cl)c1)N1CCCC1	nt	i	i	i	i	nt
Clc1ccc2[nH]c3c(N4CCC5(CC4)OCCO5)ncnc3c2c1	8.9µM	13µM	?	i	?	8.9µM
COc1ccccc1CN1CC(C(=O)N(C)CCc2ccccn2)CCC1=O (configuration not stated)	i	nt	nt	nt	nt	i
O=C(Nc1cccc(S(=O)(=O)Nc2ccc(Cl)cc2)c1)c1ccc(Cl)nc1	nt	1.6µM	?	i	i	nt
O=C(CNc1ccc2ccccc2c1)N/N=C/c1ccc([N+](=O)[O-])o1	?	?	3.29µM	i	9.28µM	?
O=C(/C=C/c1ccc(O)c(O)c1)c1ccccc1O	?	?	i	i	i	i
Cn1c(N2C(=O)CC(Cc3ccccc3)C2=O)nc2ccccc21 (configuration not stated)	nt	i	1.7µM	i	i	i
CCCOCn1cc(F)c(=O)[nH]c1=O	i	i	5.22µM	i	?	i
COc1cccc(/C=N/Nc2ccc([N+](=O)[O-])cn2)c1O	1.12µM	1.12µM	?	i	?	?
SMILES	Vaccinia mCherry	HCV inh	Pf growth 96h	NS1 function inh	Pf growth 48h	VACV Venus inh
CCOc1ccccc1-c1nc(-c2cc3ccccc3nc2OC)no1	nt	11µM	?	i	i	i
CSc1nc(NCc2ccccc2)c2c3c(sc2n1)CN(C)CC3	nt	i	?	i	13µM	nt
CCc1ccccc1N1C(=O)NC(=O)/C(=C\c2cc(C)n(C)c2C)C1=O	10µM	i	?	i	i	i
CCC(C)(C)NC(=O)C(c1ccc(OC)cc1)N(C(=O)CCC(=O)Nc1cc(C)on1)c1ccccc1OC (configuration not stated)	i	i	i	i	?	i
CCOc1ccc(N(C)S(=O)(=O)c2cc(-c3cc(C)no3)ccc2CC)cc1	i	?	i	i	12µM	i
CC(C)OCCCNC(=O)c1sc(=S)n(C)c1N	nt	i	i	i	nt	nt
NS(=O)(=O)c1ccc(NC(=O)c2c(Cl)cccc2Cl)cc1	i	i	i	i	i	i
Cc1ccc(CN2CCc3nc(SCC(=O)Nc4cccc(C)c4C)[nH]c(=O)c3C2)cc1	i	nt	nt	nt	nt	i
CCC(C)(C)c1ccc(OCCCC[n+]2cccc(C)c2)c(C(C)(C)CC)c1	?	?	?	nt	2.33µM	?
O=C(Nc1ccc(F)c(S(=O)(=O)N2CCOCC2)c1)C1CCCCC1	i	?	?	nt	13.1µM	i
C=CCN(c1ccccc1C(=O)NCC(=O)O)S(=O)(=O)c1ccc(C)cc1	i	i	i	i	i	i
Cc1ccc(S(=O)(=O)N(C)C)cc1NC(=O)C1CCCN(C(=O)c2ccc(Cl)cc2)C1 (configuration not stated)	i	?	4.65µM	nt	7.38µM	i
CN1CCN(C(=O)COc2ccc(-c3nc4ccccc4s3)cc2)CC1	i	nt	nt	i	nt	i
C[C@H](NC(=O)c1nc[nH]c1C(=O)N1CCN(C(=O)OC(C)(C)C)CC1)C(=O)OCc1ccccc1	i	i	i	i	i	i
Cc1ccc(OCC(=O)N/N=C\c2ccc(C)o2)c([N+](=O)[O-])c1	i	i	5.86µM	nt	i	i
CCCCCCCCCCOC(=O)Cn1c(COc2ccccc2C)[n+](C)c2ccccc21	?	?	i	i	?	28µM
COc1ccc2sc(N(CCN(C)C)C(=O)/C=C/c3cccs3)nc2c1	nt	15.8µM	?	nt	i	nt
Cc1ccc(NC(=O)CSc2nnc(C)c(=O)[nH]2)cc1C	i	i	i	nt	i	i
Cc1ccccc1C1=NCC(=O)N(CC(=O)N2CCCCC2)c2sc(C)c(C)c21	nt	i	13µM	i	?	nt
CCCN(CCC)C(=O)c1oc2ccccc2c1NC(=O)Cc1cccc(OC)c1	nt	11µM	i	i	?	nt
O=C(O)CSc1ncnc2sc3c(c12)CCCC3	i	i	i	i	i	i
Cc1ccc(/C=c2\sc3nc(-c4ccccc4Br)nn3c2=O)o1	i	i	11.7µM	i	i	i
CCOC(=O)C1=C(Nc2ccccc2)CC(C)(O)C(C(=O)OCC)C1c1ccccc1 (configuration not stated)	i	i	?	i	?	i
COc1cccc(/C=C/C(=O)Nc2cccc(C(C)=O)c2)c1OC	nt	?	i	nt	i	nt
CCCCn1c(N)c(N(CC(C)C)C(=O)CSCC(=O)Nc2cccc(C)c2)c(=O)[nH]c1=O	i	i	?	nt	11.7µM	i
SMILES	Vaccinia mCherry	HCV inh	Pf growth 96h	NS1 function inh	Pf growth 48h	VACV Venus inh
Cc1ccc2cc3cc(C(=O)NCCC(C)C)oc3nc2c1	i	?	?	?	10µM	i
c1cnc(N2CCN(Cc3ccc4c(c3)OCO4)CC2)cn1	i	i	i	nt	i	i
COc1ccc(C(=O)NC(=S)Nc2nc(C)c(C(=O)N(C)C)s2)cc1	nt	i	nt	i	i	nt
O=C(Nc1cccc(C(=O)Nc2ccc(Br)cc2)c1)c1ccccc1	nt	?	i	i	i	nt
Cc1ccc(NCc2ccc(O)c3ncccc23)cc1	i	5.6µM	i	i	i	i
O=C(Nc1ccc(Oc2nnc(-c3ccccc3)c3ccccc23)cc1)c1ccccc1	i	i	i	i	10µM	i
